# Assay outcomes from PubChem.
# Compounds with a hit are over-represented: about 6.9% of the library has one in this group of screens.
# Giardia kill – kills Giardia lamblia | Giardia lamblia trophozoite viability | activity change, % at 7.66 µM, hits read low | 340,000 compounds, 0.15% hits; in the data active = activity change below about -80%; inconclusive = between about -30% and that limit;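 note: parasites exposed to compound for two days anaerobically before the ATP read; % is set by controls: 0 for no effect and ±100 for the full control effect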
#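 ATP-content bioluminescence gauges trophozoite survival. Cells (100/well) receive compound and incubate anaerobically for 48 hrs at 37 deg C; detection reagent follows for 15-30 min at room temperature.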
# MCF10A rerep – induces DNA re-replication in MCF 10a normal breast cells; AID 624296; Potency, µM (titrated, usually from 46.1 µM), inactives show at the top dose activity, positive = re-replication, hits mostly activators; 350,000 compounds, 2.9% hits; MCF 10A DNA re-replication, Hoechst nuclear intensity, 48 h; note: potency is the fitted concentration of half-maximal effect; % of control where 0% means no effect; nearly all actives have a fitted effect of over 50% in size
# Vif-A3F inh – inhibitors of Vif-A3F interaction; 390,000 compounds, 0.2% hits; HeLa A3F-eYFP + Vif (tagged APOBEC3F with the HIV-1 protein that degrades it), YFP fluorescence increase; Potency, µM (doses to about 46.1 µM), for the others: at the highest dose activity, negative = active; note: potency is the fitted concentration of half-maximal effect; % of control where 0% means no effect; nearly all actives have a fitted effect of over 65% in size
#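 Fluorescence increase (Ex 488/Em 500-530) after overnight compound treatment at 37 deg C flags inhibition of Vif-driven A3F-eYFP loss in stable HeLa A3F-eYFP/Vif cells seeded overnight beforehand.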
# SW480 rereplic – DNA re-replication induction in SW480 cells; SW480 DNA re-replication, Hoechst DNA content imaging, 48 h; 340,000 compounds, 1.8% hits; Potency, µM (top dose mostly 46.1 µM), for inactives: top-dose re-replication activation, actives largely listed as activators; note: potency is the fitted concentration of half-maximal effect; % of control where 0% means no effect; nearly all actives have a fitted effect of over 55% in size
#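 DNA re-replication was detected as more nuclei of elevated Hoechst intensity after 48 hr exposure to compound (23 nL pinned per well of 250 cells).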
# IL1B secr inh – inflammasome signaling inhibition, IL-1 beta readout; activity change, % at 57.5 µM; THP-1 LPS/ATP IL-1B secretion, AlphaLISA, 16 h; stronger effect = lower value; AID 743279; 360,000 compounds, 4.7% hits; in the data active = activity change below about -50%; inconclusive = mostly about -30% to -49%; note: % is set by controls: 0 for no effect and ±100 for the full control effect
#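 THP-1 cells pretreated 1 hr with compounds (up to 57.5 uM final), then stimulated with LPS (250 ng/mL final) plus ATP (1.25 mM final); secreted IL-1B measured by AlphaLISA after 16 hr, decreased signal indicating inhibition.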
# Vif-APOBEC3G blk – Vif-A3G binding inhibition | Potency, µM (doses to about 46.1 µM), without a hit: top-dose activity, negative = active, most hits filed as inhibitors | Q9HC16 | AID 602310 | HeLa A3G-eYFP + Vif (tagged APOBEC3G with the HIV-1 protein that degrades it), YFP fluorescence, overnight | 410,000 compounds, 0.076% hits; note: potency is the fitted concentration of half-maximal effect; % is set by controls: 0 for no effect and ±100 for the full control effect; nearly all actives have a fitted effect of over 60% in size
# Target sequence (Q9HC16 whole entry, looked up): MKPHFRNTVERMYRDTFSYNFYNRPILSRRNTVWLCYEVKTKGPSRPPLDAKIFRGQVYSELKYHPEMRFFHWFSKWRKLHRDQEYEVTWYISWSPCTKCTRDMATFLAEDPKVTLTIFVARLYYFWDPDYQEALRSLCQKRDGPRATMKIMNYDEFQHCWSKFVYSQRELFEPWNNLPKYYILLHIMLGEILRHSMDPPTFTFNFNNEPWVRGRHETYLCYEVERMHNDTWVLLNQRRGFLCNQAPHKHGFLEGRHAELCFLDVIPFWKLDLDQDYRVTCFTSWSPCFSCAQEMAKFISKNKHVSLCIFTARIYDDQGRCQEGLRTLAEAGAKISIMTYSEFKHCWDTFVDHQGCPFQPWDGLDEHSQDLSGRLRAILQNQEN
#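 Read-out is eYFP fluorescence (Ex 488/Em 500-530) from Vif-expressing HeLa A3G-eYFP cells; more signal means A3G escaped Vif-mediated degradation. Cells plated overnight, compound pinned in, incubated overnight at 37 deg C.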
# * = called active by the depositor; ? = inconclusive; nt = not tested or not shown; [ ] = another dose, or the depositor's remark. Unless noted, calls come from the whole dose curve; as a rule, active = well fitted curve in the direction sought with a large enough effect; inconclusive = small, poorly fitted or top-dose-only effect, or another doubt; inactive = no such curve, though single readings can be large; an effect the other way counts as inactive or inconclusive.
SMILES,Giardia kill,MCF10A rerep,Vif-A3F inh,SW480 rereplic,IL1B secr inh,Vif-APOBEC3G blk
CCCCSCCCNC(=O)CN1C(=O)COc2ccc(S(=O)(=O)N3CCC(C)CC3)cc21,nt,nt,3%,nt,nt,0%
COc1ccc(Nc2nc(N)c(C(=O)c3ccc(OC)cc3)s2)cc1,18,?,-8%,4.1µM*,-74*,?
CCOCCCNC(=O)c1c(N)n(-c2ccc(S(N)(=O)=O)cc2)c2nc3ccccc3nc12,-4,?,-8%,?,-13,1%
CCOC(=O)C1CCN(C(=O)c2cccc(NS(=O)(=O)c3ccc(F)c(F)c3)c2)CC1,-9,-4%,0%,-1%,-101*,0%
COC(=O)Cn1ccc(N(C)C)c(C#N)c1=O,-9,9.2µM*,2%,6.5µM*,12,-1%
Cc1ccc(C)c(NC(=O)c2ccc3c(c2)N(Cc2ccc(F)cc2)C(=O)CS3=O)c1 (centres undefined),6,4%,-5%,-4%,-4,-2%
CC(=O)c1sc(NC(=O)C2(F)C(F)(F)C(F)(F)C(F)(F)C(F)(F)C2(F)F)nc1C,0,9.2µM*,-26%,0%,-88*,0%
CCn1c(=O)cc(SCC(=O)NCc2ccc(C)o2)c2ccccc21,4,21µM*,-1%,-2%,38,?
Cc1cccc(CSc2cccc3cccnc23)c1,13,?,-2%,6.5µM*,-110*,?
CCOC(=O)c1sc2nc(-c3cccnc3)ccc2c1N,?,?,-20%,17%,0,-1%
S=c1[nH]nc(-c2ccncc2)n1/N=C/C(Cl)=C\c1ccccc1,-11,?,-8%,-68%,-63*,?
Cc1ccnc(NC(=O)C2CCN(S(=O)(=O)c3ccc(C)c(C)c3)CC2)c1,2,-27%,1%,-4%,-84*,1%
O=C(Oc1c(Cl)cc(Cl)c2cccnc12)c1cccc([N+](=O)[O-])c1,-11,10µM*,0%,?,46,-11%
C[C@@]12C(=O)Nc3cc(F)c(F)cc3C(=O)N1[C@H]1c3ccccc3OC[C@@H]1[C@@H]2c1ccccc1,8,19%,-1%,?,-63*,-2%
CCn1c(=O)cc(OCC(=O)NCc2ccccc2Cl)c2ccccc21,nt,nt,-10%,nt,nt,-3%
Cc1ccc(-c2nnn(CC(=O)N(c3ccc4c(c3)OCCO4)C(C(=O)NCC3CCCO3)c3ccc(F)cc3)n2)o1 (centres undefined),8,?,-2%,16µM*,65,-8%
CCn1c(=O)cc(SCC(=O)NCc2ccc(C)cc2)c2ccccc21,1,?,1%,-10%,-17,-14%
Cc1cccc2cc3c(N)c(C(=O)N4CCc5ccccc54)sc3nc12,5,?,4.5µM*,?,0,?
COc1ccccc1CNc1nc(NCc2ccccc2F)c2sccc2n1,nt,nt,nt,nt,-83*,-18%
Cc1ccc(S(=O)(=O)N2CCCOC2CNC(=O)C(=O)NCCc2c[nH]c3ccccc23)cc1 (centres undefined),-12,24%,0%,25%,-60*,-5%
Cc1cc(C(=O)N/N=C/c2ccc(Cl)c([N+](=O)[O-])c2)c(C)n1-c1ccc(F)cc1,-18,12µM*,?,17%,-53*,?
CC(=O)N(C1=C(Cl)C(=O)c2ccccc2C1=O)C1CCCCC1,-13,?,?,?,-97*,?
COc1ccc(OC)c(/C=C/c2cc3ccccc3cn2)c1,nt,nt,nt,nt,nt,2%
COC(=O)c1ccc(CN2CCC(CO)(Cc3ccccc3Cl)CC2)cc1,-3,?,-1%,?,15,0%
N#Cc1ccc(OCC(O)CN2CCC(C(O)(c3ccccc3)c3ccccc3)CC2)cc1 (centres undefined),-26,?,2%,?,-95*,2%
SMILES,Giardia kill,MCF10A rerep,Vif-A3F inh,SW480 rereplic,IL1B secr inh,Vif-APOBEC3G blk
CCCN1C(=O)/C(=C/c2c(NCCCOCC)nc3c(C)cccn3c2=O)SC1=S,18,8%,?,1%,20,-11%
COc1ccccc1C(=O)Nc1cccc(OCc2cc(=O)n3c4c(sc3n2)CCCC4)c1,nt,nt,1%,nt,nt,1%
O=C(/C=C/c1ccc(Cl)cc1Cl)N1CCN(c2ccc([N+](=O)[O-])c(N3CCOCC3)c2)CC1,-2,-49%,-4%,-1%,0,0%
COCCNC(=O)CN1C(=O)COc2ccc(S(=O)(=O)N3CCCC3)cc21,nt,nt,-10%,nt,nt,5%
O=C1CCCC2=C1C1c3ccccc3C(=O)N1c1ccc(C(=O)c3ccccc3)cc1N2 (centres undefined),36,?,-16%,0%[9.22 µM],-71*,-25%
Fc1ccc(N=C2NN=C(c3cc(F)ccc3F)CS2)cc1,0,?,-6%,?,-96*,-8%
O=C(Cc1ccc(Cl)cc1)c1c[nH]c(C(=O)NCCCn2ccnc2)c1,-10,1.8µM*,8%,-81%,14,0%
COCCCNCC(=O)Nc1ccc(OC(F)(F)F)cc1,-18,?,-13%,?,15,-3%
Cc1nn(CC(=O)NCc2cc3ccccc3[nH]2)c(C)c1[N+](=O)[O-],-3,6%,-15%,16%,-65*,-2%
N#Cc1ccc(Oc2cccc3cccnc23)c([N+](=O)[O-])c1,-2,?,-4%,12%,-8,2%
Cc1ccc(NS(=O)(=O)c2c(C)nc3sc(C)c(C)n3c2=O)cc1F,nt,nt,9%,nt,nt,4%
Cc1c(C#N)c(NC(=O)CCl)n(Cc2cccs2)c1C,8,?,-2%,5.8µM*,-105*,?
NC(=O)CC(NC(=O)Cc1ccc(Br)cc1)c1ccc(NCC2CC2)c([N+](=O)[O-])c1 (centres undefined),-6,8%,5%,-15%,-5,-16%
Cc1cccc(NS(=O)(=O)c2ccc(Cl)c(C(=O)Nc3ccccc3C)c2)c1,nt,nt,0%,nt,nt,-5%
Cc1cc(-c2ccccc2)[nH]c(=O)c1C#N,9,0%,0%,-1%,-9,-3%
Cc1ccc(O)c(C(CC(=O)NC(C)C)c2ccccc2)c1 (centres undefined),38,6%,-1%,58%,0,-1%
CC1CCN(C(=O)c2c(NC(=O)c3ccccc3F)sc3c2CCC(C(C)(C)C)C3)CC1 (centres undefined),nt,nt,6%,nt,nt,3%
